According to PubChem BioAssay AID690 (Sanford-Burnham Center for Chemical Genomics, 2007):
Among all 96,000 compounds or so, about 80 (0.08%) were called active. These entries were drawn from the full list. Potency and affinity values are given separately. A number with no mark means an inactive call. No rule for the calls is given here. Residues, ends and D or L forms follow the SMILES beside them.

target: Alkaline phosphatase, placental type (Homo sapiens) (UniProt P05187); assay: inhibition of human placental alkaline phosphatase – biochemical, luminescence, HTS (AID 690); conditions: purified PLAP, luminescent substrate; at 20 µM; hits give high values
Sequence (P05187 whole entry, looked up): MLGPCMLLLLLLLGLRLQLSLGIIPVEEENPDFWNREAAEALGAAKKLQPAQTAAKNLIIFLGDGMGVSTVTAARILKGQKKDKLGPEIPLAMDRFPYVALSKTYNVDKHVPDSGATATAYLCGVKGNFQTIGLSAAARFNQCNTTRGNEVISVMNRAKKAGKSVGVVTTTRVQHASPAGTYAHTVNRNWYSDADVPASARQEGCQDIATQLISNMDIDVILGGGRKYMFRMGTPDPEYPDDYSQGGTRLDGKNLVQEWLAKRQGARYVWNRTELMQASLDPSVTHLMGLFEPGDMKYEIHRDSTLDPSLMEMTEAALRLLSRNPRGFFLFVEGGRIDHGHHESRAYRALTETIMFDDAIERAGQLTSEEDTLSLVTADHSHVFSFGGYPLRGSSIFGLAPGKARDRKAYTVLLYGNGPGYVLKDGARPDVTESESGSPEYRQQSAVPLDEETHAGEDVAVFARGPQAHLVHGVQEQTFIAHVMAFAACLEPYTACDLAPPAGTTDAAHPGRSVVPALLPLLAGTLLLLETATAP

SMILES | inhibition
Cc1cc2cc(CN(CCCO)S(=O)(=O)c3cccc4nsnc34)c(=O)[nH]c2cc1C | -57.9%
O=C(CCCn1c(SCC(=O)NCC2CCCO2)nc2ccccc2c1=O)NCc1ccccc1 (stereo unspecified) | -31.1%
O=C(CCCn1c(SCC(=O)NCC2CCCO2)nc2ccccc2c1=O)NCC1CCCO1 (stereo unspecified) | -4.3%
CC(C)(C)c1nn(-c2ccccc2)c2[nH]c(=O)c(CNc3ccc4c(c3)OCCO4)cc12 | -71.4%
Cc1ccc(C(=O)CN(C(=O)c2ccc(Cl)c(Cl)c2)N2C(=O)C3CCCCC3C2=O)cc1 (stereo unspecified) | -10.4%
O=C(/C=C/NNC(=O)c1cccc(Br)c1)c1cccc(Br)c1 | -55.3%
CCC(=O)Nc1cccc(C(=O)/C=C/c2ccccc2)c1 | -3.5%
O=C(CCN1C(=O)c2ccccc2C1=O)NC1=NCCS1 | 8.9%
CCOC(=O)C1=NN(c2ccccc2)C(=O)/C1=C\c1ccc(N(C)C)cc1 | 2.6%
CC1=NOC(=O)/C1=C/c1ccc(N(C)C)cc1 | -1.4%
Cc1ccc(C(=O)Nc2nc3ccc(S(C)(=O)=O)cc3s2)s1 | 1.6%
Cc1ccc(CS/C(Nc2ccccc2C)=C(\C#N)C(=O)NCc2ccco2)c(C)c1 | -32.5%
CC(C)Oc1ccc(CNC(=O)CC(c2ccccc2)c2cc(Cl)ccc2O)cc1 (stereo unspecified) | -26.3%
COC(=O)CSc1nsc(SCC(=O)OC)c1C#N | 13.1%
CCc1c(C#N)c(N)nc(SCC(=O)OCc2ccccc2)c1C#N | 14.4%
O=C(O)CSCc1ccc(Cl)cc1 | -5.7%
CS(=O)(=O)NCCSCc1ccc(Cl)cc1 | -9.2%
c1ccc2c(CSCCc3ccncc3)cccc2c1 | -15.7%
c1ccc(SCCc2ccncc2)cc1 | -3.2%

SMILES | inhibition
CCn1c(C)c(C(C)=O)c(N2CCN(c3ccccc3)CC2)nc1=S | -3.4%
O=C(NCc1ccc2c(c1)OCO2)C1CCCN(S(=O)(=O)c2cccc3nonc23)C1 (stereo unspecified) | -13.3%
O=C1N2CCSC2=NC1(Nc1ccccn1)C(F)(F)F (stereo unspecified) | 2%
CCC(CC)NC(=O)Cc1ccccc1[N+](=O)[O-] | -5.8%
COc1ccc(CNC(=O)c2ccccc2[N+](=O)[O-])cc1 | -9.5%
Cc1ccc(N(CC(=O)NCc2ccncc2)S(C)(=O)=O)cc1Cl | -7%
O=C(CSc1nnc(Cn2nnc3ccccc32)o1)N(Cc1ccc(F)cc1)c1ccccc1 | 2.6%
CCSc1nc2c(cnn2-c2ccc(C)c(C)c2)c(=O)[nH]1 | -20.6%
COC(=O)CN1C(=O)S/C(=C/c2ccc(N3CCCCC3)o2)C1=O | -25.9%
CCOC(=O)CN1C(=O)S/C(=C/c2ccc(N3CCCCC3)o2)C1=O | -4.2%
CCO/C=C1/C(=O)N(CC)c2ccccc21 | 4.3%
O=C(OCC(O)CN1CCCCC1)C12CC3CC(CC(C3)C1)C2 (stereo unspecified) | -58.5%
COC(=O)C(N)Cc1ccc(O)cc1 (stereo unspecified) | 18.8%
COC(=O)C(CC(C)C)NC(=O)C(N)Cc1ccccc1 (stereo not drawn) (H-Phe-Leu-OMe; configuration not given here) | -5.6%
O=C(CC(NC(=O)c1ccccc1Cl)c1ccccc1)Nc1ccc2c(c1)OCO2 (stereo unspecified) | 2.4%
Cc1cccc(NC(=O)C2c3ccccc3C(=O)N3CCc4ccccc4C23)n1 (stereo unspecified) | 2.2%
COc1cc(/C=C(/C(=O)c2cccs2)c2nc3ccccc3[nH]2)ccc1O | 33.6%
O=C(/C(=C/c1ccc(Cl)cc1)c1nc2ccccc2[nH]1)c1cccs1 | -30.3%
COc1cc(CNCCc2ccc(F)cc2)ccc1OCc1ccc(Cl)nc1 | -50.6%

SMILES | inhibition
O=C(N1CCOCC1)C12CC3CC(C1)CC(c1ccccc1)(C3)C2 | -20.7%
CCSC1=N/C(=C\c2ccc(C(=O)O)cc2)C(=O)S1 | 11.5%
CSC1=N/C(=C\c2ccc(C)cc2)C(=O)S1 | 1.7%
Cn1nc([N+](=O)[O-])nc1N1CCN(c2ccc(F)cc2)CC1 | 20.5%
CCOC(=O)N1CCC(NC(=O)C(CC(C)C)NC(=O)C2CCC(C)CC2)CC1 (stereo unspecified) | -63.6%
CCN(CC)C(=O)Cn1c(=O)n(-c2ccccc2)c(=O)n1CC(=O)N(CC)CC | 8.2%
COC(=O)c1cn[nH]c1NC(=S)Nc1ccc(C)cc1Cl | -10%
COC(=O)c1cn[nH]c1NC(=S)Nc1ccc(Cl)c(Cl)c1 | -146%
CN(C)S(=O)(=O)c1cccc(C(=O)Nc2cc(Cl)cc(Cl)c2)c1 | -58.5%
Cc1noc(C)c1COC(=O)COc1ccc2c(C)cc(=O)oc2c1 | 8.3%
CCOC(=O)/C(C#N)=C1/C=Cc2ccccc2N1CC | 3.8%
CCN1C(=C2C(=O)c3ccccc3C2=O)C=Cc2ccccc21 | 46.7%
CCCCCOc1ccc(CSC(=N)N)cc1[N+](=O)[O-] | 34.2%
CCOc1ccc(CSC(=N)N)cc1[N+](=O)[O-] | -79.6%
CCN1/C(=C2\OC(=S)N(C)C2=O)Sc2ccccc21 | 13.9%
CCN1/C(=C/C(=O)c2ccco2)Sc2ccccc21 | -0.2%
CCN(CC)S(=O)(=O)c1ccc(C(=O)Nc2cc(C)cc(C)c2)cc1 | 6%
Cc1ccc2nc(SCC(=O)Nc3ccc4c(c3)OCCO4)[nH]c2c1 | -75.7%
